The list is not random: actives were taken first. Their share in the collection is about 22%.
LmPK inh = LmPK (Leishmania mexicana) enzyme inhibition; purified LmPK, Kinase-Glo ATP luminescence, 1 h; Potency, µM (series often up to 57.5 µM), usual class: inhibitors; hit rate 0.37% among 290,000
Target sequence (Q27686 whole entry, looked up): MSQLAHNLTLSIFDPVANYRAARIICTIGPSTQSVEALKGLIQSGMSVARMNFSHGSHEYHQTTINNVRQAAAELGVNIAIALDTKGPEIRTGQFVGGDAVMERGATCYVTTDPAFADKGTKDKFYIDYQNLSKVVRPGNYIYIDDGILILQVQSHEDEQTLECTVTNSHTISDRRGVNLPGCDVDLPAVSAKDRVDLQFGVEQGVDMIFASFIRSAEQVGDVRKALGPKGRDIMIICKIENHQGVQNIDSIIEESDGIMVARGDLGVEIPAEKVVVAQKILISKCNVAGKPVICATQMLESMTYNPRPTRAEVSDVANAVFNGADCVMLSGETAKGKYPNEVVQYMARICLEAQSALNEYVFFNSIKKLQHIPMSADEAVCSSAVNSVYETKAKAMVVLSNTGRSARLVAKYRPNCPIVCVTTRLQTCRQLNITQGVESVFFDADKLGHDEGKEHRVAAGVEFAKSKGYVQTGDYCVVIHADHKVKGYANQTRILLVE
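Purified LmPK (0.1 nM) with 0.5 mM PEP and 0.1 mM ADP in imidazole buffer pH 7.2 with MgCl2/KCl, 1 h at room temperature. ATP formed was read by luciferase luminescence and normalized to no-enzyme and uninhibited controls.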
Shiga inhibitor = inhibitors of Shiga toxin in Vero cells; Vero cells, Shiga toxin protein synthesis inhibition reporter; inhibition, % at 38.7 µM; hit rate 9.2% among 290,000; in the data active = inhibition mostly above about 28%, no sharp cut-off; inactive = mostly below about 43%
Pf growth 48h = P. falciparum growth inhibition at 48 hours (one generation) | P. falciparum luciferase growth in erythrocytes, 48 h | Potency, µM (doses to about 28.7 µM), hits mostly inhibitors | hit rate 5.9% among 310,000 | AID 504832
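In quantitative HTS format, infected erythrocytes bearing luciferase-reporter parasites were treated for a single generation at 37 C. Luminescence after adding detection reagent served as the growth measure.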
CHX counter = counter-screen hit for Shiga toxin inhibitors, cycloheximide; max response, %; AID 2314; hit rate 12% among 300,000; cell reporter, cycloheximide protein synthesis inhibition counterscreen; in the data active = max response mostly above about 13%, no sharp cut-off; inactive = mostly below about 14%; note: read at 38.3 µM for the half of the compounds with a filed dose
Pf growth 96h = P. falciparum growth inhibition at 96 hours. P. falciparum luciferase reporter growth, 96 h. Potency, µM (titrated, usually from 28.7 µM), usual class: inhibitors. hit rate 6.9% among 320,000. AID 504834
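Infected RBCs, 2% Hct / 0.05% parasitemia final; luciferase-reporter P. falciparum; cpd 96 h, 37 C, 5% CO2; luciferase detection reagent; luminescence.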
Hits are given with their value; 0 = inactive; ? = inconclusive; - = not tested or not shown; [ ] = dose if it differs, or a comment. Unless noted, calls come from the whole dose curve; as a rule, active = well fitted inhibition curve with a large enough effect; inconclusive = small, poorly fitted or top-dose-only effect, or another doubt; inactive = no such curve, though single readings can be large or run the other way.

SMILES | LmPK inh | Shiga inhibitor | Pf growth 48h | CHX counter | Pf growth 96h
O=C(NC(=S)NCc1cccnc1)c1cc(Br)ccc1Cl | 0 | 0 | ? | 0 | ?
Cc1ccc(CC(=O)Nc2nc3c(s2)CCCC3)cc1 | 0 | 0 | 0 | 0 | -
Cc1[nH]c2ccc(C(=O)N3CCN(c4ccccn4)CC3)cc2c1C | 0 | 0 | 0 | 0 | 0
COc1ccccc1CNC(=O)c1cccc(S(=O)(=O)N2CCN(c3ccc(F)cc3)CC2)c1 | - | - | 10.4µM | - | ?
O=S(=O)(Nc1ccc(-c2nc3cccnc3s2)cc1)c1ccccc1F | 0 | 91.8 | 0 | 49.8 | 0
N/C(=N\OC(=O)CC1CCCCC1)c1cccc(Br)c1 | 0 | 55 | ? | 44 | 0
O[C@@H]1CN(Cc2ccc(-n3cccn3)cc2)CC[C@H]1N1CCN(c2ccccc2F)CC1 | 0 | - | ? | 0 | 10µM
O=C(COC(=O)Cc1n[nH]c(=O)c2ccccc12)Nc1ccc(Cl)cn1 | - | - | 0 | - | 0
CC(NC(=O)COC(=O)c1ccc(CO)cc1)C1CC2CCC1C2 (centres undefined) | - | - | ? | - | 0
COc1ccc(OCC(=O)Nc2nc3c(s2)CCCC3)cc1 | 0 | 67.9 | 0 | 35.9 | 0
Cc1ccc(-c2ccc(C)c(N)c2C)c(C)c1N | 0 | 0 | 0 | 0 | 0
CCN1CCN(c2ccc(S(=O)(=O)N3CCCCC3)cc2NC(=O)/C=C/c2ccc(F)cc2)CC1 | - | - | 10µM | - | ?
COc1cc(/C=C(\C#N)C(=O)NCC2CCCO2)ccc1OC(C)C (centres undefined) | 0 | 0 | 0 | 73 | ?
O=C(Nc1ccon1)c1ccc(Br)s1 | 0 | 57.5 | 0 | 24.5 | 0
COc1ccc(/C=N/Nc2nnc(C)n2N)cc1OC(C)=O | 0 | 0 | - | 12.5 | 0
Cc1ccccc1NC(=O)CN1C(=O)COc2ccc(Cl)cc21 | 0 | 0 | - | 0 | ?
COC(=O)c1cc(S(=O)(=O)NCCN2CCN(c3ccccc3F)CC2)c[nH]1 | 0 | 0 | 0 | 0 | 0
Cn1nccc1C(=O)OCC(=O)Nc1cccc(Cl)c1 | - | - | 0 | - | ?
COc1ccc(CC(=O)N2CCN(c3ccccc3OC)CC2)cc1OC | 0 | 0 | 0 | 0 | ?
COC(=O)c1cn(C(=O)c2cc(Cl)ccc2Cl)c2ccccc12 | 0 | - | 0 | 0 | 13µM
C=CCOc1ccc(/C=C/C(=O)OCC(=O)NCc2ccco2)cc1 | - | - | 0 | - | 0
CNC(=O)c1c(NC(=O)c2ccc(S(=O)(=O)N3CCCCC3)cc2)sc2c1CCN(C(C)C)C2 | 0 | 0 | 10µM | 0 | 8.3µM
CCCn1nnc(NC(=O)c2sc3ccccc3c2Cl)n1 | 0 | 100 | 0 | 41 | -
C/C(=N\NC(=O)c1ccccc1Cl)c1c(O)n(C2CCCCC2)c(=O)[nH]c1=O | 0 | 35 | 0 | 32 | 0
O=C(CNC(=O)c1ccco1)Nc1cc(Cl)ccc1N1CCOCC1 | 0 | 0 | ? | 0 | -
SMILES | LmPK inh | Shiga inhibitor | Pf growth 48h | CHX counter | Pf growth 96h
COc1ccc(S(N)(=O)=O)cc1C(=O)N(C)CC(=O)Nc1ccc(N2CCOCC2)cc1 | 0 | 0 | 0 | 0 | 0
O=c1[nH]c(C2CCN(S(=O)(=O)/C=C/c3ccccc3)CC2)nc2c1nnn2Cc1ccc(F)cc1 | 0 | 0 | 1.9µM | 0 | ?
COc1cc(/C=C/C(=O)OCC(=O)Nc2cc(C(F)(F)F)ccc2N2CCOCC2)ccc1O | 0 | 0 | ? | 0 | ?
Cc1cccc(NC(=O)CN(C)C(C)C(=O)Nc2ccc(S(=O)(=O)N3CCCC3)cc2)c1C (centres undefined) | - | - | 13.1µM | - | ?
COc1ccc(NC(=S)NC(=O)/C=C/c2ccc(F)cc2)cc1 | 0 | 0 | 0 | 0 | 0
CCN(CC(=O)NCc1cccs1)c1ccc(S(=O)(=O)N2CCN(C)CC2)cn1 | 0 | 0 | 0 | 0 | 0
COc1ccc(-n2cnc3cc(NCc4ccccn4)ccc32)cc1 | 0 | 0 | ? | 0 | ?
COc1ccccc1NC(=O)OCC#CCOC(=O)Nc1ccccc1OC | 0 | 0 | 0 | 0 | 0
CCOc1ccccc1Nc1nc2ccccc2n1C(C)C | 0 | 0 | ? | 0 | 0
c1ccc(C2=Nc3cccnc3C(c3ccccc3)=NN2)cc1 | 0 | 92.4 | 0 | 34.3 | 0
S=c1c2c(nc3nc[nH]n13)CCC2 | 0 | 0 | 2.08µM | 0 | 1.65µM
COc1ccc(C)cc1S(=O)(=O)N(CC(=O)Nc1cccc([N+](=O)[O-])c1)c1ccccc1 | 0 | 0 | ? | 0 | 12µM
CC(=O)OCC1CCCC2=C(C)C(=O)CCC21COC(C)=O (centres undefined) | 0 | 0 | 0 | 0 | 0
CC1CCCC(C)N1CC(O)COCc1ccccc1 (centres undefined) | 0 | 0 | 0 | 0 | 0
Cc1c(Br)c([N+](=O)[O-])nn1CC(=O)N1CCc2ccccc2C1 | 0 | 0 | 0 | 0 | 0
Cc1ccc(-c2nc(C#N)c(NCc3cccc4c3OCO4)o2)cc1 | 0 | 58.7 | 0 | 26.4 | -
Cn1cnc2cc(NCc3cccs3)ccc21 | 0 | 65 | 0 | 24 | 10µM
CC(C)CN(CC(C)C)C(=O)COn1nnc2ccc(S(=O)(=O)N3CCOCC3)cc21 | - | - | 0 | - | ?
Cc1cnc(NC(=O)c2sc3ccccc3c2Cl)s1 | 0 | 64 | 0 | 57 | 0
Cc1ccccc1C(=O)NCC(=O)OCCOc1ccc(C(C)C)c(C)c1 | - | - | 0 | - | 0
CCc1cc2c(=O)n(-c3ccc(C)cc3)cnc2s1 | 0 | 74 | 0 | 53 | ?
O=C(c1cc(COc2ccc(F)cc2F)on1)N1CC2C[C@@H]3CC1C[C@H](C2)C3 | 0 | 115 | ? | 43 | ?
Cc1ncc(C[n+]2csc(CCOP(=O)(O)OP(=O)(O)O)c2C)c(N)n1 | - | 0 | 0 | 0 | 0
N#C/C(=C\c1cccs1)C(=O)NCC1CCCO1 (centres undefined) | 0 | 80 | 0 | 25 | 0
O=C(c1cc(COc2ccc(F)cc2Cl)on1)N1CCN(C2CCCCC2)C(=O)C1 | 0 | 0 | 0 | 0 | 0
SMILES | LmPK inh | Shiga inhibitor | Pf growth 48h | CHX counter | Pf growth 96h
CCN(CC)CCNC(=O)C1(O)c2cc(Br)ccc2NC(=O)N1c1ccccc1 (centres undefined) | 0 | 0 | 0[0.00184 µM] | 0 | 2.62µM
COc1ccc(NC(=O)Nc2nc3c(s2)CCCC3)cc1 | 0 | 0 | 0 | 19.1 | 0
COc1cccc2cc(C(=O)NCc3ccccn3)c(=O)oc12 | 0 | 0 | 0 | 23 | ?
COc1cccc(NC(=O)CN(C)C(=O)c2ccc3c(c2)C(=O)N(CCC(C)C)C3=O)c1 | - | - | ? | - | 0
COc1ccccc1CN1CCNC(=O)C1CC(=O)NCCCn1cccn1 (centres undefined) | 0 | 0 | 0 | 0 | 0
Nc1cc(=O)[nH]c(SCC(=O)N2CCCCC2)n1 | 0 | 0 | 0 | 0 | 0
O=C(c1ccccc1)c1ccc2nc(-c3ccc(NC(=O)c4ccccc4F)cc3)[nH]c2c1 | 0 | 34.0 | ? | 0 | 0
COc1ccc(OCC(=O)Nc2cccc(NC(=O)c3ccco3)c2)cc1 | 0 | 0 | 0 | 0 | 0

High-throughput results: PubChem BioAssay, National Center for Advancing Translational Sciences (NCATS)
